Source: PubChem BioAssay AID1159580 (chemical genetic matrix, 2015)
Hit rate of the full screen: of about 5,500 compounds, about 2,000 (36%) were called active. Inconclusive results (about 18%) are left out. Rule as the data show it: active = normalized growth mostly below about 0.91 (no sharp cut-off); inconclusive = no clear call, values can overlap the other calls; inactive = mostly above about 0.92. The list shows a part of the results.

Assay: chemical genetic growth profiling, strain panel (AID 1159580);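 also: tested at 20 µM; growth read once vehicle control cultures reached saturation at 30 °C; 1 = growth at the plate median or of vehicle wells; lower values mean less growth of the strain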
Settings: growth OD

Measured: normalized growth

CC(C)(S)[C@@H](N)C(=O)O
inactive: S. cerevisiae deletion strains, locus YJR043C, strain POL32, stronger effect = lower value 1 | S. cerevisiae deletion strains, locus YJR066W, strain TOR1, stronger effect = lower value 0.952 | S. cerevisiae deletion strains, locus YKL009W, strain mrt4, stronger effect = lower value 0.988 | S. cerevisiae deletion strains, locus YKL068W, stronger effect = lower value 0.995 | S. cerevisiae deletion strains, locus YKL085W, strain MDH1 (second series), stronger effect = lower value 0.993 | S. cerevisiae deletion strains, locus YKL085W, strain MDH1, stronger effect = lower value 0.993 | S. cerevisiae deletion strains, locus YKL160W, strain elf1, stronger effect = lower value 1.03 | S. cerevisiae deletion strains, locus YKL190W, strain CNB1, stronger effect = lower value 0.999 | S. cerevisiae deletion strains, locus YKR001C, strain vps1, stronger effect = lower value 0.988 | S. cerevisiae deletion strains, locus YKR026C, strain gcn3, stronger effect = lower value 0.994 | S. cerevisiae deletion strains, locus YKR091W, strain srl3, stronger effect = lower value 1 | S. cerevisiae deletion strains, locus YLL001W, strain dnm1, stronger effect = lower value 1.02 | S. cerevisiae deletion strains, locus YLL026W, stronger effect = lower value 1.01 | S. cerevisiae deletion strains, locus YLL041C, strain sdh2, stronger effect = lower value 1 | S. cerevisiae deletion strains, locus YLR027C, strain aat2, stronger effect = lower value 0.995 | S. cerevisiae deletion strains, locus YLR039C, strain RIC1, stronger effect = lower value 1.02 | S. cerevisiae deletion strains, locus YLR058C, strain SHM2, stronger effect = lower value 1.01 | S. cerevisiae deletion strains, locus YLR102C, strain apc9, stronger effect = lower value 0.992 | S. cerevisiae deletion strains, locus YLR113W, strain HOG1, stronger effect = lower value 0.99 | S. cerevisiae deletion strains, locus YLR221C, strain rsa3, stronger effect = lower value 1 | S. cerevisiae deletion strains, locus YLR258W, strain gsy2, stronger effect = lower value 1 | S. cerevisiae deletion strains, locus YLR262C, strain YPT6 (second series), stronger effect = lower value 1.02 | S. cerevisiae deletion strains, locus YLR262C, strain YPT6, stronger effect = lower value 1 | S. cerevisiae deletion strains, locus YLR268W, strain sec22, stronger effect = lower value 0.969 | S. cerevisiae deletion strains, locus YLR320W, strain mms22, stronger effect = lower value 1.04 | S. cerevisiae deletion strains, locus YLR330W, strain CHS5, stronger effect = lower value 1.01 | S. cerevisiae deletion strains, locus YLR342W, strain FKS1 (second series), stronger effect = lower value 1.03 | S. cerevisiae deletion strains, locus YLR342W, strain FKS1, stronger effect = lower value 1.01 | S. cerevisiae deletion strains, locus YLR357W, strain rsc2, stronger effect = lower value 1 | S. cerevisiae deletion strains, locus YLR370C, strain arc18, stronger effect = lower value 1 | S. cerevisiae deletion strains, locus YLR371W, strain rom2, stronger effect = lower value 0.994 | S. cerevisiae deletion strains, locus YLR384C, strain iki3, stronger effect = lower value 0.993 | S. cerevisiae deletion strains, locus YLR418C, strain cdc73, stronger effect = lower value 0.98 | S. cerevisiae deletion strains, locus YML016C, strain PPZ1, stronger effect = lower value 1.02 | S. cerevisiae deletion strains, locus YML032C, strain rad52, stronger effect = lower value 0.991 | S. cerevisiae deletion strains, locus YML120C, strain ndi1, stronger effect = lower value 0.998 | S. cerevisiae deletion strains, locus YML124C, strain tub3, stronger effect = lower value 0.994 | S. cerevisiae deletion strains, locus YMR058W, strain fet3, stronger effect = lower value 1.01 | S. cerevisiae deletion strains, locus YMR078C, strain ctf18, stronger effect = lower value 0.988 | S. cerevisiae deletion strains, locus YMR125W, strain sto1, stronger effect = lower value 1 | S. cerevisiae deletion strains, locus YMR129W, stronger effect = lower value 0.996 | S. cerevisiae deletion strains, locus YMR205C, strain PFK2, stronger effect = lower value 1.04 | S. cerevisiae deletion strains, locus YMR223W, strain ubp8, stronger effect = lower value 0.999 | S. cerevisiae deletion strains, locus YMR231W, strain pep5, stronger effect = lower value 0.999 | S. cerevisiae deletion strains, locus YMR307W, strain GAS1, stronger effect = lower value 1.01 | S. cerevisiae deletion strains, locus YNL067W, strain RPL9B, stronger effect = lower value 0.993 | S. cerevisiae deletion strains, locus YNL071W, strain lat1, stronger effect = lower value 1 | S. cerevisiae deletion strains, locus YNL183C, strain NPR1, stronger effect = lower value 0.964 | S. cerevisiae deletion strains, locus YNL209W, strain ssb2, stronger effect = lower value 0.997 | S. cerevisiae deletion strains, locus YNL233W, strain BNI4, stronger effect = lower value 1.02 | S. cerevisiae deletion strains, locus YNL248C, strain rpa49, stronger effect = lower value 1 | S. cerevisiae deletion strains, locus YNL250W, strain rad50, stronger effect = lower value 0.985 | S. cerevisiae deletion strains, locus YNL271C, strain bni1, stronger effect = lower value 0.988 | S. cerevisiae deletion strains, locus YNL298W, strain CLA4, stronger effect = lower value 0.991 | S. cerevisiae deletion strains, locus YNL307C, strain MCK1, stronger effect = lower value 0.992 | S. cerevisiae deletion strains, locus YNL322C, strain KRE1 (second series), stronger effect = lower value 1.01 | S. cerevisiae deletion strains, locus YNR049C, strain mso1, stronger effect = lower value 0.997 | S. cerevisiae deletion strains, locus YNR052C, strain pop2, stronger effect = lower value 0.988 | S. cerevisiae deletion strains, locus YOL006C, strain TOP1, stronger effect = lower value 1.08 | S. cerevisiae deletion strains, locus YOL012C, strain htz1 0.654 | S. cerevisiae deletion strains, locus YOL147C, strain pex11, stronger effect = lower value 0.984 | S. cerevisiae deletion strains, locus YOR001W, strain rrp6, stronger effect = lower value 0.989 | S. cerevisiae deletion strains, locus YOR061W, strain CKA2, stronger effect = lower value 1.01 | S. cerevisiae deletion strains, locus YOR069W, strain VPS5, stronger effect = lower value 1 | S. cerevisiae deletion strains, locus YOR070C, strain gyp1, stronger effect = lower value 1.01 | S. cerevisiae deletion strains, locus YOR080W, strain dia2, stronger effect = lower value 1 | S. cerevisiae deletion strains, locus YOR083W, strain WHI5, stronger effect = lower value 1.04 | S. cerevisiae deletion strains, locus YOR106W, strain vam3, stronger effect = lower value 1.03 | S. cerevisiae deletion strains, locus YOR136W, strain idh2, stronger effect = lower value 0.994 | S. cerevisiae deletion strains, locus YOR144C, strain elg1, stronger effect = lower value 0.992 | S. cerevisiae deletion strains, locus YOR184W, strain ser1, stronger effect = lower value 1.01 | S. cerevisiae deletion strains, locus YOR231W, strain MKK1, stronger effect = lower value 1.01 | S. cerevisiae deletion strains, locus YOR265W, strain rbl2, stronger effect = lower value 1 | S. cerevisiae deletion strains, locus YOR270C, strain vph1, stronger effect = lower value 0.989 | S. cerevisiae deletion strains, locus YOR290C, strain snf2, stronger effect = lower value 1.04 | S. cerevisiae deletion strains, locus YOR316C, strain cot1, stronger effect = lower value 0.993 | S. cerevisiae deletion strains, locus YPL051W, strain arl3, stronger effect = lower value 1.02 | S. cerevisiae deletion strains, locus YPL078C, strain atp4, stronger effect = lower value 1.01 | S. cerevisiae deletion strains, locus YPL106C, strain sse1, stronger effect = lower value 1.03 | S. cerevisiae deletion strains, locus YPL240C, strain hsp82, stronger effect = lower value 0.988 | S. cerevisiae deletion strains, locus YPL241C, strain CIN2, stronger effect = lower value 1.01 | S. cerevisiae deletion strains, locus YPL256C, strain CLN2, stronger effect = lower value 0.986 | S. cerevisiae deletion strains, locus YPR119W, strain clb2, stronger effect = lower value 1 | S. cerevisiae deletion strains, locus YPR141C, strain kar3, stronger effect = lower value 0.993 | S. cerevisiae deletion strains, locus YPR163C, strain tif3, stronger effect = lower value 0.991 | S. cerevisiae deletion strains, locus YPR167C, strain met16, stronger effect = lower value 0.991 | S. cerevisiae deletion strains, strain wtn01, stronger effect = lower value 0.976 | S. cerevisiae strains, strain wild type, stronger effect = lower value 1.01
